In PubChem BioAssay (EPA / NIEHS):
Active and inactive are the calls of the source. Rule for the calls: active = hit-call score of the fitted dose curve at least 0.9, where 1 is the maximum; inactive = score below 0.9.

These compounds were tested on TTR (gene 7276) (assay: CCTE_GLTED_hTTR_0.125uM: CCTE's human Transthyretin (hTTR) Inhibition Assay, with 0.125uM TTR, Great Lakes Toxicology and Ecology Division (GLTED) Lab (AID 2284431);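 note: hits lower the fluorescence signal relative to DMSO baseline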).
In short: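 TTR at 0.125uM incubated 2 h with test chemical; displacement of bound ANSA read by fluorescence (ex 380, em 475). Activity is signal loss versus DMSO baseline.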

Compound	AC50
O=S(=O)(O)c1ccc(N=Nc2c(O)ccc3cc(S(=O)(=O)O)ccc23)cc1	17.1 µM (active)
C=CCc1cc(S(=O)(=O)c2ccc(O)c(CC=C)c2)ccc1O	1.67 µM (active)
CCc1ccc(O)c(C(C)(C)C)c1	12.4 µM (active)
